NADH coupling – inhibition of NAD/NADH coupling enzymes, library profiling; coupled PK/LDH NADH assays, four targets; hit rate 0.02% among 65,000; IC50, µM (doses to about 10 µM), for the others: top-dose inhibition; AID 774;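 active = single-dose screening hits from any of four coupled enzyme assays that gave an IC50 when retested across doses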;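 note: the DPM-DC format reads NADH fluorescence rather than 340 nm absorbance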
Spn DPM-DC inh – inhibitors of Streptococcus pneumoniae diphosphomevalonate decarboxylase | purified DPM-DC, PK/LDH coupled NADH fluorescence | calls only at 10 µM | hit rate 0.49% among 65,000;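 active = the 320 compounds with the highest percent inhibition in the single-dose primary screen, excluding strongly autofluorescent ones, cut at about 32% in these data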;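 note: kinetic rate of NADH fluorescence loss reporting ADP formed by the decarboxylase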
PMK inhibit – S. pneumoniae PMK inhibition. inhibition, % at 10 µM. purified PMK, PK/LDH-coupled NADH absorbance 340 nm. AID 539. hit rate 0.49% among 65,000;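 active = top-ranked compounds by inhibition in the single 10 µM screen, taking a fixed number of the strongest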;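 note: 0% = full reaction with DMSO carrier and 100% = background rate without enzyme reaction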
Autofluor 339 – intrinsic fluorescence of library compounds, ex339/em460 – biochemical, MLSMR library, data from DPM-DC assay, artefact control, profiling panel. compound autofluorescence, ex339/em460 nm, NADH buffer; stronger effect = higher value; 1 = no-compound wells, NADH background. fluorescence fold increase at 10 µM. hit rate 5.5% among 65,000. AID 709;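 active = at 10 µM, mean starting fluorescence two-fold or more over control wells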;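 note: signal is the first read of a kinetic run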
A340 absorber – compound absorbs light at 340 nm; 65,000 tested, under 10 active; AID 708; compound absorbance at 340 nm, fold over control; fold change at 10 µM;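 active = at 10 µM dose, initial 340 nm absorbance at least 2 fold that of control wells; inactive = change under 2 fold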;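 note: initial absorbance extrapolated from kinetic A340 decline of NADH oxidation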
Spn MK inh – inhibitors of Streptococcus pneumoniae mevalonate kinase | purified MK, PK/LDH-coupled NADH absorbance 340 nm | inhibition, % at 10 µM | hit rate 0.48% among 65,000 | AID 555;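 active = ranked among the strongest by inhibition in the single 10 µM screen, a fixed top-ranked set picked for dose follow-up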
* hit, by the source's call; i = inactive; · = no result shown; + = active, no number. Most compounds without a hit are left out; they make up all but 6.8% or so of the library.

SMILES	NADH coupling	Spn DPM-DC inh	PMK inhibit	Autofluor 339	A340 absorber	Spn MK inh
O=C(c1noc2c1CCCCC2)N1CCOCC1	11%	i	15	0.91	0.96	7
CCc1nc2ccccc2c(C(=O)OCC(=O)NCCCN2CCCC2=O)c1C	7%	i	12	1.1	1	9
CCN1CCN(C(=O)Nc2cccc3ccccc23)CC1	2%	i	0	1.6	1	6
CC(=O)c1c(C)[nH]c(C(=O)OCC(=O)Nc2cc(C(F)(F)F)ccc2N2CCOCC2)c1C	5%	i	10	1.1	0.99	6
COc1ccc(-c2nc(-c3cccs3)c(-c3cccs3)[nH]2)cc1O	2%	i	5	3*	1.1	0
CCCC(=O)NC(C)c1nc2ccccc2n1C(C)C (configuration not stated)	2%	i	2	1	1	4
COc1ccccc1N1CCN(CC(=O)c2ccc3ccn(C(C)=O)c3c2)CC1	2%	i	0	1.3	1.1	3
CCOC(=O)COc1ccc2c(c1)C(=O)CC1(CCN(C(C)=O)CC1)O2	10%	·	19	4.8*	1	0
N#Cc1nn(-c2ccccc2)nc1N1CCCCC1	6%	·	12	5*	1	0
O=c1cc(C(F)F)oc2c1ccc1ccccc12	1%	·	0	2.5*	1	7
COc1ccc(CCNC(=O)CC2Nc3ccccc3NC2=O)cc1OC (configuration not stated)	11%	i	15	1.4	1	4
Cc1cc(C)n(-c2ncnc3sc4c(c23)CCCC4)n1	5%	i	16	2.3*	1	0
CN(C)c1oc(-c2cccs2)nc1C#N	4%	·	4	2.4*	1.1	3
c1cnc(Oc2ccc(-c3nnco3)cc2)cn1	2%	i	5	1.1	1	0
CC(C)Cn1c(N)c(C(=O)NCCN2CCOCC2)c2nc3ccccc3nc21	5%	·	7	2.9*	0.99	12
COc1cccc2sc(Nc3nnc(-c4ccccc4Cl)o3)nc12	9%	i	5	1.6	1.1	0
Cc1[nH]nc2c1C(c1ccccc1)C1=C(CC(C)(C)CC1=O)N2 (configuration not stated)	11%	·	14	4.4*	1.1	8
Cc1ccc2c(c1)nnn2C1CCN(CC(=O)Nc2ccc3c(c2)OCCO3)CC1	4%	i	11	1.1	0.98	0
CCOc1cc2[nH]c(=O)n(CC3CCC(C(=O)NCCC(C)C)CC3)c(=O)c2cc1OCC (configuration not stated)	1%	i	1	1.4	1.1	3
O=C(CSc1ccc2nnc(-c3ccc(Cl)cc3)n2n1)N1CCN(c2ccccc2)CC1	11%	i	19	1.1	1.1	15
CCSc1nnc(-c2cccs2)o1	2%	i	6	1.1	1.1	12
CC(C)n1nnnc1SCC(=O)Nc1ccccc1N1CCOCC1	5%	i	+	1	1	2
Cn1c(C(=O)N2CCc3ccccc32)cc2c(=O)n3ccccc3nc21	0%	i	0	1.9	1.1	0
O=C(Cc1nn[nH]n1)NCc1ccccc1Cl	5%	i	14	1.1	0.99	0
CCOC(=O)c1cc2c(=O)n3ccccc3nc2n(Cc2ccc(Cl)cc2)c1=N	3%	i	6	2.3*	1	1
SMILES	NADH coupling	Spn DPM-DC inh	PMK inhibit	Autofluor 339	A340 absorber	Spn MK inh
O=C(c1ccc2ccccc2c1)N1CCN(c2ccc(O)cc2)CC1	10%	i	26*	1	1	5
CCN(C(=O)c1cc2cc(OC)ccc2oc1=O)c1ccccc1	7%	i	10	1.4	1.1	7
O=c1[nH]c2cc3c(cc2cc1C(c1nnnn1C1CCCCC1)N1CCSCC1)OCCO3 (configuration not stated)	3%	i	17	2.4*	1	0
O=C(c1n[nH]c(=O)c2ccccc12)N1CCN(C2c3ccccc3-c3ccccc32)CC1	12%	i	29*	0.97	0.99	1
CCOC(=O)C1CCCN(C(=O)C2CCCN(S(C)(=O)=O)C2)C1 (configuration not stated)	9%	i	26*	1.1	0.99	1
COc1ccc2[nH]cc(C(=O)N3CCCCC3)c(=O)c2c1	5%	i	2	2.1*	1.1	9
